High-throughput results (PubChem)
Many of the other results were omitted from the sample, so hits are more common in it than they were.
Giardia FBPA inh: Giardia lamblia aldolase inhibition | A8B2U2 | purified Giardia FBPA | Potency, µM (highest dose often 59.6 µM), for inactives: at the highest dose activity, negative = inhibition, actives largely listed as inhibitors | actives 0.71% (n = 290,000); note: potency is the fitted concentration of half-maximal effect; % is set by controls: 0 for no effect and ±100 for the full control effect; nearly all actives have a fitted effect of over 55% in size
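Giardia FBPA (40 nM reagent) was preincubated 10 min at RT with compound (up to 57.5 uM final), then substrate plus GAPDH/TPI/NAD/arsenate coupling system with diaphorase/resazurin was added; resorufin fluorescence (525/598 nm) was read after 20 min.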
Shiga inhibitor: Shiga toxin inhibition; Vero cells, Shiga toxin protein synthesis inhibition reporter; actives 9.2% (n = 290,000); AID 2315; inhibition, % at 38.7 µM; in the data active = inhibition mostly above about 28%, no sharp cut-off; inactive = mostly below about 43%; note: 0% is about no effect
RE007 growth inh: less growth of the S. pombe RE007 Vpr strain; S. pombe RE007 Vpr strain, BacTiter-Glo ATP luminescence, 24 h; Potency, µM (top dose mostly 92.2 µM), inactives show top-dose activity change, negative = less growth, usual class: inhibitors; actives 0.21% (n = 360,000); active = well fitted falling curve with a large enough effect; inconclusive = small, poorly fitted or top-dose-only effect; inactive = no such curve, though single readings can be large or run the other way; note: potency is the fitted concentration of half-maximal effect; % is set by controls: 0 for no effect and ±100 for the full control effect; nearly all actives have a fitted effect of over 50% in size
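Fission yeast RE007 carrying one integrated HIV-1 vpr copy, seeded at OD 0.01 in PMG+AL medium with 23 nL pinned compound. Grown 24 h at 30 degrees; viability read by BacTiter-Glo luminescence after 5 min.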
LmPK inhibitor: LmPK (Leishmania mexicana) enzyme inhibition. Q27686. purified LmPK, Kinase-Glo ATP luminescence, 1 h. Potency, µM (doses to about 57.5 µM), without a hit: top-dose activity change, negative = inhibition, hits mostly inhibitors. actives 0.37% (n = 290,000). AID 1721; note: potency is the fitted concentration of half-maximal effect; % is set by controls: 0 for no effect and ±100 for the full control effect
Target sequence (Q27686 whole entry, looked up): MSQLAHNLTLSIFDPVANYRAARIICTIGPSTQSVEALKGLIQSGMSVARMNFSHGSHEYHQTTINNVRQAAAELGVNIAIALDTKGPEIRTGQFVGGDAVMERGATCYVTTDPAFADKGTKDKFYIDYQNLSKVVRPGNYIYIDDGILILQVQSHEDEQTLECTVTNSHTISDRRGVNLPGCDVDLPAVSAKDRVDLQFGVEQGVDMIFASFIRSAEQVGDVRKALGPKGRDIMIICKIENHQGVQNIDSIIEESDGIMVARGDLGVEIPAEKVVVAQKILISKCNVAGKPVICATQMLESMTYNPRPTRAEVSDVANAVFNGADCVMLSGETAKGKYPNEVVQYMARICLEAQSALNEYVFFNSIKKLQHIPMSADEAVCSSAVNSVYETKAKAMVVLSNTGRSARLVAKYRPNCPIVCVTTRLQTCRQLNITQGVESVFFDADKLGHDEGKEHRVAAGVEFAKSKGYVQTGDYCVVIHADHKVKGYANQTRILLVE
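Purified LmPK (0.1 nM) converted ADP (0.1 mM) to ATP with PEP (0.5 mM) in imidazole buffer pH 7.2 with KCl and MgCl2, 1 h at room temperature. ATP was read by Kinase-Glo luminescence; data normalized to uninhibited and no-enzyme controls.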
CHX counter: affects cycloheximide protein synthesis inhibition readout, counter-screen | cell reporter, cycloheximide protein synthesis inhibition counterscreen | max response, % | actives 12% (n = 300,000) | AID 2314; in the data active = max response mostly above about 13%, no sharp cut-off; inactive = mostly below about 14%; note: read at 38.3 µM for the half of the compounds with a filed dose; 0% is about no effect
TbPYK inhibitor: inhibitors of Trypanosoma brucei pyruvate kinase. Q57TT1. Potency, µM (titrated, usually from 76.8 µM), for inactives: at the top dose activity, negative = inhibition, actives largely listed as inhibitors. TbPYK enzyme, Kinase-Glo Plus ATP luminescence, 45 min. actives 0.12% (n = 410,000). AID 624173; note: potency is the fitted concentration of half-maximal effect; % is set by controls: 0 for no effect and ±100 for the full control effect; nearly all actives have a fitted effect of over 50% in size
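Quantitative HTS: titrated library compounds versus trypanosomal pyruvate kinase in TEA buffer (pH 7.2) containing KCl, MgCl2, BSA and Tween-20. Reactions were initiated with ADP, 130 uM final. Kinase-Glo Plus luminescence was read after 45 min at RT.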
* = called active by the depositor; i = inactive; ? = inconclusive; / = not tested or not shown; [ ] = dose if it differs, or a comment. Unless noted, calls come from the whole dose curve; as a rule, active = well fitted curve in the direction sought with a large enough effect; inconclusive = small, poorly fitted or top-dose-only effect, or another doubt; inactive = no such curve, though single readings can be large; an effect the other way counts as inactive or inconclusive.

SMILES	Giardia FBPA inh	Shiga inhibitor	RE007 growth inh	LmPK inhibitor	CHX counter	TbPYK inhibitor
Cc1nc2ccccc2cc1OCc1ccccc1	-4%	22	-10%	0%	46*	-8%
Brc1ccc(-c2noc(COc3ccc4ccccc4c3)n2)o1	-13%	10	-7%	15%	9	3%
COc1ccc(-c2nc3ccccc3nc2-c2ccccc2)cc1OC	-10%	-4	3%	-3%	-1	1%
O=C(CSc1nc(-c2cccs2)nc2cc(=O)[nH]n12)Nc1cccc(C(F)(F)F)c1	/	/	/	/	/	-15%
Cc1ccccc1NC(=S)NC(=O)/C=C/c1ccco1	-29%	13	-17%	13%	17	-14%
CC(=O)N1CCc2cc(Br)cc(S(=O)(=O)NCCc3cccc(C)c3)c21	/	/	/	/	/	-4%
Fc1ccc(N2CCN(c3ncnc4[nH]ncc34)CC2)cc1	/	/	/	/	/	0%
CC1(C)SC(=S)N(/N=C/c2ccccc2O)C1N(O)C(=O)Nc1ccccc1 (centres undefined)	-10%	52*	2%	-1%	21*	-4%
Cc1ccc(-c2nc(NC(=O)CSc3ncn[nH]3)ns2)cc1	0%	59*	-5%	-3%	16*	-25%
O=S(=O)(c1ccc(Cl)c(NC(=S)N/N=C/c2ccc(O)cc2)c1)N1CCOCC1	-4%	15	3%	5%	18*	0%
Cc1c(C(=O)NCC2CCCO2)oc2ccc3c(c12)C(=O)CC(C)(C)O3 (centres undefined)	3%	75*	-4%	-5%	40*	5%
Cc1ccc(F)cc1NC(=O)CSc1nc(-c2cccs2)cc(C(F)(F)F)n1	/	/	/	/	/	4%
COc1cc(/C=N/Nc2ccc(C(F)(F)F)cn2)ccc1O	-2%	127*	-4%	3%	31*	-5%
Cc1ccc(-c2nc(NC(=O)CSc3nc(C)nc4sc5c(c34)CCCC5)ns2)cc1	/	/	/	/	/	-6%
COc1ccc(NC(=O)/C=C/c2c(Cl)nc3ccccn23)cc1	-8%	-2	-12%	-7%	20*	1%
O=c1cc(-c2cccs2)oc2ccc(Cl)cc12	8%	59*	-15%	-13%	37*	3%
Cc1ccc(NC(=O)c2c(C)nn(-c3ccccc3)c2Cl)c(C)c1	-3%	60*	-7%	0%	23*	-5%
CC(=O)NCc1ccc2[nH]c(C)cc2c1	?	4	6%	-2%	-4	-5%
N#Cc1ccccc1NC(=O)COc1ccc2c(c1)OCO2	4%	93*	-29%	0%	47*	0%
CCCCn1c(C)cc2c(c1=O)C1O[C@](c3ccsc3)(Cc3cc(OC)c(OC)cc31)O2	-13%[12.9 µM]	i	/	-9%[11.5 µM]	6	/
CCn1c(O)c(N=Nc2ccc3ccccc3n2)c2ccccc21	-8%	81*	38%	-3%	39*	-2%
CSc1cccc(NC(=O)c2ccc(CN3CCc4ccccc4C3)cc2)c1	?	22	-2%	3%	13	5%
CCCc1cc(C(=O)Nc2cc(Br)ccc2O)no1	1%	57*	-14%	1%	22*	9%
COc1cccc(CNS(=O)(=O)c2ccc(S(=O)(=O)N3CCCC3)cc2)c1	7.9µM*	-17	18%	?	-2	-3%
CCn1nc(C)c(CNC(=O)c2cc(COc3ccccc3SC)on2)c1C	/	57	-6%	1%	25*	-3%
SMILES	Giardia FBPA inh	Shiga inhibitor	RE007 growth inh	LmPK inhibitor	CHX counter	TbPYK inhibitor
CCCCCCCCCCCCCCCCCCCCCC(=O)Nc1ccn([C@@H]2O[C@H](CO)[C@@H](O)[C@@H]2O)c(=O)n1	/	/	/	/	/	-6%
Cc1ccc[n+](CC(=O)c2ccc(-c3ccccc3)cc2)c1	2%	-9	-12%	-5%	-1	-14%
COc1cc(NC(=O)c2ccccc2)c(OC)cc1NC(=O)CN1C(=O)N(C)C2(CCCCC2)C1=O	/	/	8%	/	/	-5%
COc1ccc(Nc2cc(Nc3cccc(OC)c3)ncn2)cc1	9%	56*	-8%	-7%	54*	1%
O=C(Nc1cc(Cl)cc(Cl)c1)c1coc(=O)c(Br)c1	-7%	39*	3%	19%	24*	-1%
Cc1ccc(C(=O)Nc2nnc(-c3ccco3)o2)cc1C	?	57*	-10%	-9%	22*	-1%
Cc1ccccc1/C=N/N1CCN(c2ccccc2)CC1	4%	103*	-9%	5%	50*	5%
Cc1ccc2nc(-c3ccc(NC(=S)NC(=O)C(C)C)cc3)sc2c1	0%	84*	-11%	-4%	53*	-23%
CCCCNC(=O)c1ccc(Cn2c(=S)[nH]c3c([nH]c4ccc(OC)cc43)c2=O)cc1	5%	-8	-2%	-1%	1	?
COC(=O)COc1cccc(NC(=O)c2cccc(C)c2)c1	1%	20	-11%	-1%	17*	-7%
COc1ccc(N=Cc2ccccc2O)cc1	/	/	-1%	/	/	3%
N/C(Cc1ccc(Cl)cc1Cl)=N\OC(=O)Cc1ccc(Cl)cc1	-1%	14	-26%	1%	-2	4%
O=[N+]([O-])c1ccc2nc(NS(=O)(=O)c3ccccc3[N+](=O)[O-])sc2c1	24%	3	-3%	9%	8	7%
Cc1cccc(S(=O)(=O)N/N=c2\sc3ccccc3n2C)c1	0%	4	5%	1%	3	-1%
CCNC(=S)N1CCCCC1CO (centres undefined)	-1%	23	0%	0%	-4	-6%
O=C(Nc1ccc2c(c1)OCCO2)c1cnn(-c2ccccc2)n1	/	/	?	/	/	1%
c1ccc(N2CCN(c3ccccc3)C2c2cccs2)cc1	-3%	94*	?	4%	30*	3%
COCCCN=C(c1ccco1)n1c(=S)nc(-c2ccco2)n(CCCOC)c1=S	?	62*	-12%	0%	28*	-12%
COc1ccc(Nc2ncc3c(n2)CCN(Cc2cc(Br)cs2)C3)c(OC)c1	/	/	/	/	/	-6%
CC(=O)Nc1sc(/C(C#N)=C/c2ccc(Cl)c(Cl)c2)nc1-c1ccc(C)cc1	-6%	-6	9%	-4%	-2	4%
COc1cccc2sc(N(Cc3cccnc3)C(=O)Cc3ccccc3)nc12	/	/	/	/	/	1%[15.4 µM]
NNc1nc(Nc2ccccc2)nc(Nc2ccccc2)n1	-2%	36*	9%	-1%	28	0%
CCC(C)c1ccc(NC(=O)c2c([N+](=O)[O-])cnn2CC)cc1 (centres undefined)	2%	44	-8%	-5%	20*	1%
N/C(Cc1nc2ccccc2s1)=N\O	-18%	108*	2%	-2%	31*	8%
O=C(NCC1CCCO1)c1cc(-c2ccccc2)on1 (centres undefined)	2%	129*	-15%	-11%	40*	-8%
CCOC(=O)C1=C(C(=O)OCC)N(CC)CCC1=O	/	/	6%	/	/	-9%
COc1ccc(Cl)cc1-c1n[nH]c(=S)n1Cc1ccccc1	22%	-3	-9%	?	1	?
